From PubChem BioAssay (NCI) come the findings set out here.

The panel holds about 83,000 compounds, 20% with a hit somewhere; the sample as a whole holds those more often.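 Testing used 96-well plates and a 48-hour single-concentration exposure. Example: -40 means 40% of the starting cells died.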 Calls of active or inactive are those of the source. The calls were made as follows: active = growth percent below 10; inactive = the rest.

For this experiment, the system named is MDA-MB-468 breast. The experiment in a line: NCI-60 one-dose screen, 48 h (100 = growth as untreated, 0 = no growth, -100 = all killed). The settings on record: 10 µM unless noted.
Turning to `COc1cc(C2C3=C(COC3=O)Nc3cc4c(cc32)OCO4)cc2c1OCO2` (configuration not stated), the growth was -10.3% (active).
For `Cn1ccnc1C(=O)/C=C/c1ccc(CC(=O)Nc2ccc(Cl)cc2)cc1`, the growth was -15.4% (active).
In the case of `CCOC(=O)c1nnn(-c2no[n+]([O-])c2-c2ccc(OC)cc2)c1COc1cccc2cccnc12` it was 33.6% (inactive); in that of `COc1ccc(C2CC(c3cccc(OCCCCOc4cccc(C5=NN(C(C)=O)C(c6ccc(OC)cc6)C5)c4)c3)=NN2C(C)=O)cc1` (configuration not stated), 23.7% (inactive).
Turning to `CC(C)(C)n1cc(-c2ccnc(NCCCNS(=O)(=O)c3ccc(C(F)(F)F)cc3)c2)c(-c2cccc(F)c2)n1`, the growth was 98.6% (inactive).
Turning to `N/C(=N\C(N)=N\c1nc2ccccc2s1)c1ccc2ccccc2c1`, the growth was 109% (inactive).
Consider `COc1c(C)c2c(c(O)c1C/C=C(\C)CCC(=O)OCCN1CCOCC1)C(=O)OC2`, for which the growth is 32.6% (inactive).
In the case of `O=C(CC(NC(=O)OCc1ccccc1)C(=O)OCc1ccccc1)OCc1ccccc1` (configuration not stated) it was 112% (inactive); in that of `O=C(O)c1ccc(-n2cc(/C=N/Nc3ccc(F)cc3)c(-c3cccc(C(F)(F)F)c3)n2)cc1`, 90.8% (inactive).
Then `COc1cccc(-c2nn(-c3ccccc3)cc2-c2ccnc(NCCCNC(=O)c3ccc(F)cc3)c2)c1`, with 13.7% (inactive); and `O=C1COCCN1c1ccc(Nc2nc(Cl)nc(OCc3cn(Cc4ccccc4)nn3)n2)cc1`, with 62.1% (inactive); and `Nc1ccc(CC[C@H]2CCC/C=C/[C@@H]3C[C@H](O)C[C@H]3[C@H](O)/C=C/C(=O)O2)cc1`, with -27.3% (active).
